Laboratory results reported in PMC7862700, “An all-to-all approach to the identification of sequence-specific readers for epigenetic DNA modifications on cytosine”.

Legend:
Test in all cases: DAPPL (digital affinity profiling via proximity ligation, sequencing); 10 mM Tris-HCl pH 7.5, 50 mM NaCl, 1 mM DTT, 4% glycerol, room temperature, 30 min; GST-TFs on glutathione beads, 16-mer random dsDNA library, 0.1% formaldehyde crosslink after washing; high values mean tight binding
FEV = target: T1, FEV (Homo sapiens, UniProt Q99581 1-238); details: protein: recombinant; tags: N-terminal GST; dsDNA, one strand shown
T1 sequence: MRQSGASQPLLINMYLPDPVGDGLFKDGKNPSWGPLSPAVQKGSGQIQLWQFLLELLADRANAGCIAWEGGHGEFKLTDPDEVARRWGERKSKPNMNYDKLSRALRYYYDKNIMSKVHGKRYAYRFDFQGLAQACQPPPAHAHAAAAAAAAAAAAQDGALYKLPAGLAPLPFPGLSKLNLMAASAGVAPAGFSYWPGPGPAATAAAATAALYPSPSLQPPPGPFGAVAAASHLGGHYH
In short: (§1)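 Each value of binding signal is a hexamer's read frequency for a factor divided by the same hexamer's frequency in the tag-only sample. Barcoded, bead-captured GST fusions of human transcription factors made in yeast were pooled with that sample and incubated with 200 nmole of a random double-stranded 16-mer DNA library in Tris/NaCl/DTT/glycerol buffer at room temperature for 30 min. Washing, 0.1% formaldehyde crosslinking, proximity ligation, PCR and Illumina NextSeq500 sequencing followed.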

ETV5 = ETV5 (Homo sapiens, UniProt P41161 1-510); details: protein: recombinant; tags: N-terminal GST; dsDNA, one strand shown
ETV5, sequence (P41161 whole entry): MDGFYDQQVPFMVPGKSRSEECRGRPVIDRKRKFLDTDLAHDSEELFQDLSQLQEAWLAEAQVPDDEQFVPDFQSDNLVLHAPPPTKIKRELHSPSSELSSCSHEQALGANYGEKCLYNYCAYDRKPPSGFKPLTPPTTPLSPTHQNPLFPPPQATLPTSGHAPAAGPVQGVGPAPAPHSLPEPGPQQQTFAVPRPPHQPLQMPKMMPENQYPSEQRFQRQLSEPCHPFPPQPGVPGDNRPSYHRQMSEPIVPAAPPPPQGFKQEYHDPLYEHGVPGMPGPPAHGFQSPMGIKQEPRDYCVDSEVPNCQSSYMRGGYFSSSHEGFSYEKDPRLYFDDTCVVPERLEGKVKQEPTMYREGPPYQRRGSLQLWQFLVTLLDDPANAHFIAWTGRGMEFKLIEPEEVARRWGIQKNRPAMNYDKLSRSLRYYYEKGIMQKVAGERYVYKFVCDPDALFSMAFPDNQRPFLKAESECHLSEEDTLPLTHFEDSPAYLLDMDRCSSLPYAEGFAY
In short: as §1

HSF1 = HSF1 (Homo sapiens, UniProt Q00613 1-529); details: protein: recombinant; tags: N-terminal GST; chain copies: 3; dsDNA, one strand shown
HSF1, sequence (Q00613 whole entry): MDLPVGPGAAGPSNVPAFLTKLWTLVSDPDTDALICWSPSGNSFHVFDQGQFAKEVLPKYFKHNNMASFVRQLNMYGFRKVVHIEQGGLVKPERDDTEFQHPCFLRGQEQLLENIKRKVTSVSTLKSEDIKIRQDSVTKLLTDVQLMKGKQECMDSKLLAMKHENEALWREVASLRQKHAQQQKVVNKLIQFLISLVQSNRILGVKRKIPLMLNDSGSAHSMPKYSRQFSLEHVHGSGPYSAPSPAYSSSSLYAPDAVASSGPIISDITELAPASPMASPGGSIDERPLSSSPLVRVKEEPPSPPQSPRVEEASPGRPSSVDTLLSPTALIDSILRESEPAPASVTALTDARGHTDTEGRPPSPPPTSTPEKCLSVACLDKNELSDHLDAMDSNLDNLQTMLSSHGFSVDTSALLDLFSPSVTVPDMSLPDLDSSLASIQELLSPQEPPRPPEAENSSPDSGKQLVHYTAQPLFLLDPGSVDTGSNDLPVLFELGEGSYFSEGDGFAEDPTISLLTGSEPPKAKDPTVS
In short: as §1

SPIC = target: T2, SPIC (Homo sapiens, UniProt Q8N5J4 1-248); details: protein: recombinant; tags: N-terminal GST; dsDNA, one strand shown
T2 sequence: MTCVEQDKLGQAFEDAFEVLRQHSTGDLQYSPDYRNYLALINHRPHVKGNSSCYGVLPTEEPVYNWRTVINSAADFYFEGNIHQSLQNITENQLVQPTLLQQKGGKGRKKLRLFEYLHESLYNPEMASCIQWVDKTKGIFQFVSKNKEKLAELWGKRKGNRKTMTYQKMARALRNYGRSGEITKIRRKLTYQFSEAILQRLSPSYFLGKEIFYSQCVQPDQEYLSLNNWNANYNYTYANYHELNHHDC
In short: as §1

ELF4 = ELF4 (Homo sapiens, UniProt Q99607 1-663); details: protein: recombinant; tags: N-terminal GST; dsDNA, one strand shown
ELF4, sequence (Q99607 whole entry): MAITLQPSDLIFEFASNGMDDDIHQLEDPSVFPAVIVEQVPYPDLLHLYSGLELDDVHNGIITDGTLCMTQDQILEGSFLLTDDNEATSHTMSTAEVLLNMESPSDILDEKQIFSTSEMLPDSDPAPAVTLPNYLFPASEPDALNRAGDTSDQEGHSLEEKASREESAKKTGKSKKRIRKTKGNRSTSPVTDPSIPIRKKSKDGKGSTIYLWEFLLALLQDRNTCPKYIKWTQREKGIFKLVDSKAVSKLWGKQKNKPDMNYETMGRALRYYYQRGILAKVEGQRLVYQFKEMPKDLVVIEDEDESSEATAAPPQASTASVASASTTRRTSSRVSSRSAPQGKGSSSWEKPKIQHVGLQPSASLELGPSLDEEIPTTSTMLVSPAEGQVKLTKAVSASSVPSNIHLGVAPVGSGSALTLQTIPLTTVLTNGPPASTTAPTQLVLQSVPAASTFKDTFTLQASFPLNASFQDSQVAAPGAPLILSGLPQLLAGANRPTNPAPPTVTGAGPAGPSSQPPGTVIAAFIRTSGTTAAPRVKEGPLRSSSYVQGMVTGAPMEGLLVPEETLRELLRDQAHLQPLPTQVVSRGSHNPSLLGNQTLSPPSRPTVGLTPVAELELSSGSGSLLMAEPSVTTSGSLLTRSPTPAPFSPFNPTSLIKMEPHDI
In short: as §1

ELK4 = target: T3, ELK4 (Homo sapiens, UniProt P28324-2 1-405); details: protein: recombinant; tags: N-terminal GST; dsDNA, one strand shown
T3 sequence: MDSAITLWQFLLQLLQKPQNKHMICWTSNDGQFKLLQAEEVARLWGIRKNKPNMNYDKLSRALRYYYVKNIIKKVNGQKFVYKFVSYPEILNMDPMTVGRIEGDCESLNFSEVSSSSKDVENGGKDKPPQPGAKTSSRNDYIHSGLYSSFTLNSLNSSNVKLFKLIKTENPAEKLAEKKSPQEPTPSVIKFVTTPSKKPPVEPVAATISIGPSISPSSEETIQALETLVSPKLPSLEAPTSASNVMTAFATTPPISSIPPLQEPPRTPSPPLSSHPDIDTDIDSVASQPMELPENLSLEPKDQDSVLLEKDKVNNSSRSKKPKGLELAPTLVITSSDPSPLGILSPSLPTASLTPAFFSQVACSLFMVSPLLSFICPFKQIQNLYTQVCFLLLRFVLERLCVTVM
In short: as §1

ETV2 = target: T4, ETV2 (Homo sapiens, UniProt O00321 1-342); details: protein: recombinant; tags: N-terminal GST; dsDNA, one strand shown
T4 sequence: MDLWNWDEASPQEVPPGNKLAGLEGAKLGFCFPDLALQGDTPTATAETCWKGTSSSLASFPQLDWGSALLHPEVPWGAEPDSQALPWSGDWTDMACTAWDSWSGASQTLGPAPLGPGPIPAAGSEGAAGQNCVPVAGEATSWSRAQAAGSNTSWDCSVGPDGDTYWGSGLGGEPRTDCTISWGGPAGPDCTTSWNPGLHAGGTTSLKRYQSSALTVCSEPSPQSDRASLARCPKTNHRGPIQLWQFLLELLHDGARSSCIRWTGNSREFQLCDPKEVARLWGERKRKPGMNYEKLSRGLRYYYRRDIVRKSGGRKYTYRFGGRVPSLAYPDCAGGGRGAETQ
In short: as §1

ELF3 = target: T5, ELF3 (Homo sapiens, UniProt P78545 1-371); details: protein: recombinant; tags: N-terminal GST; dsDNA, one strand shown
T5 sequence: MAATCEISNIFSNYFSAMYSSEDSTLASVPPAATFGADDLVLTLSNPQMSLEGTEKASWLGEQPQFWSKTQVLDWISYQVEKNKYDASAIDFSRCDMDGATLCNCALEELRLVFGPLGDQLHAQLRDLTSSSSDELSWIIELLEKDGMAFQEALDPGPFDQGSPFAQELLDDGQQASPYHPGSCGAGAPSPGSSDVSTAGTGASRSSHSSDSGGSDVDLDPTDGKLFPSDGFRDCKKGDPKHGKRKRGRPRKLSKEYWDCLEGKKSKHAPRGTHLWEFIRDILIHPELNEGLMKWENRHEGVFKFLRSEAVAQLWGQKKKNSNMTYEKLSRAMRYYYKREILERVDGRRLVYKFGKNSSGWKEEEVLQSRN
In short: as §1

CRX = CRX (Homo sapiens, UniProt O43186 1-299); details: protein: recombinant; tags: N-terminal GST; dsDNA, one strand shown
CRX, sequence (O43186 whole entry): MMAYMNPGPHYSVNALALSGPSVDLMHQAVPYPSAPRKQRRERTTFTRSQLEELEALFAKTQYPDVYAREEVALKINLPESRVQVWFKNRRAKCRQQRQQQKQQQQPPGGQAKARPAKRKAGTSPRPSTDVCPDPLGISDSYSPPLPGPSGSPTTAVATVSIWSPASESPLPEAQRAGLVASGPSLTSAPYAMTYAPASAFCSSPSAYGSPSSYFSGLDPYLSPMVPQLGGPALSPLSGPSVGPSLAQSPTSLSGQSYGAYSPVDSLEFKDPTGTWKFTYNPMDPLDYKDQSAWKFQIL
In short: as §1

ETV1 = ETV1 (Homo sapiens, UniProt P50549 1-477); details: protein: recombinant; tags: N-terminal GST; dsDNA, one strand shown
ETV1, sequence (P50549 whole entry): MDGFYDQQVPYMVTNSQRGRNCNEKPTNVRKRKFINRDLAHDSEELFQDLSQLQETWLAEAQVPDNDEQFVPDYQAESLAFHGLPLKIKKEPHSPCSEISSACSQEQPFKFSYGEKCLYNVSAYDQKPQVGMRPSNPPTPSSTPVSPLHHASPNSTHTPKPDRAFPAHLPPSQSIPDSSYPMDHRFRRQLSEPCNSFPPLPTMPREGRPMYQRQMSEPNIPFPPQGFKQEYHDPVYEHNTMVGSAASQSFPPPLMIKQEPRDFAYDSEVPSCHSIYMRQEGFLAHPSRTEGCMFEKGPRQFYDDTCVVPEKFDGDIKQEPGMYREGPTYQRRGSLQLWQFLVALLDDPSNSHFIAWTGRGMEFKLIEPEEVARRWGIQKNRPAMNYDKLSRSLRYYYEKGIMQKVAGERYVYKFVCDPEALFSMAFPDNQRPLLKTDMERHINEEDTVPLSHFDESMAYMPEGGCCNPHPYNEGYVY
In short: as §1

Sequence	binding signal (FEV)	binding signal (ETV5)	binding signal (HSF1)	binding signal (SPIC)	binding signal (ELF4)	binding signal (ELK4)	binding signal (ETV2)	binding signal (ELF3)	binding signal (CRX)	binding signal (ETV1)
TTTGCT	1.16 fold enrichment (6-mer frequency, TF over GST control)	1.2 fold enrichment (6-mer frequency, TF over GST control)	1.47 fold enrichment (6-mer frequency, TF over GST control)	1.22 fold enrichment (6-mer frequency, TF over GST control)	1.27 fold enrichment (6-mer frequency, TF over GST control)	1.36 fold enrichment (6-mer frequency, TF over GST control)	1.39 fold enrichment (6-mer frequency, TF over GST control)	1.33 fold enrichment (6-mer frequency, TF over GST control)	1.45 fold enrichment (6-mer frequency, TF over GST control)	1.18 fold enrichment (6-mer frequency, TF over GST control)
AACATT	1.2 fold enrichment (6-mer frequency, TF over GST control)	1.31 fold enrichment (6-mer frequency, TF over GST control)	1.99 fold enrichment (6-mer frequency, TF over GST control)	1.21 fold enrichment (6-mer frequency, TF over GST control)	1.29 fold enrichment (6-mer frequency, TF over GST control)	1.31 fold enrichment (6-mer frequency, TF over GST control)	1.29 fold enrichment (6-mer frequency, TF over GST control)	1.33 fold enrichment (6-mer frequency, TF over GST control)	1.34 fold enrichment (6-mer frequency, TF over GST control)	1.29 fold enrichment (6-mer frequency, TF over GST control)
TACGAT	1.13 fold enrichment (6-mer frequency, TF over GST control)	1.12 fold enrichment (6-mer frequency, TF over GST control)	1.13 fold enrichment (6-mer frequency, TF over GST control)	1.05 fold enrichment (6-mer frequency, TF over GST control)	1.11 fold enrichment (6-mer frequency, TF over GST control)	1.14 fold enrichment (6-mer frequency, TF over GST control)	1.12 fold enrichment (6-mer frequency, TF over GST control)	1.11 fold enrichment (6-mer frequency, TF over GST control)	1.37 fold enrichment (6-mer frequency, TF over GST control)	1.07 fold enrichment (6-mer frequency, TF over GST control)
CAATTT	1.5 fold enrichment (6-mer frequency, TF over GST control)	1.29 fold enrichment (6-mer frequency, TF over GST control)	1.15 fold enrichment (6-mer frequency, TF over GST control)	1.26 fold enrichment (6-mer frequency, TF over GST control)	1.35 fold enrichment (6-mer frequency, TF over GST control)	1.31 fold enrichment (6-mer frequency, TF over GST control)	1.44 fold enrichment (6-mer frequency, TF over GST control)	1.53 fold enrichment (6-mer frequency, TF over GST control)	1.07 fold enrichment (6-mer frequency, TF over GST control)	1.35 fold enrichment (6-mer frequency, TF over GST control)
TTTATC	1.14 fold enrichment (6-mer frequency, TF over GST control)	1.2 fold enrichment (6-mer frequency, TF over GST control)	1.65 fold enrichment (6-mer frequency, TF over GST control)	1.26 fold enrichment (6-mer frequency, TF over GST control)	1.2 fold enrichment (6-mer frequency, TF over GST control)	1.4 fold enrichment (6-mer frequency, TF over GST control)	1.24 fold enrichment (6-mer frequency, TF over GST control)	1.18 fold enrichment (6-mer frequency, TF over GST control)	2.15 fold enrichment (6-mer frequency, TF over GST control)	1.18 fold enrichment (6-mer frequency, TF over GST control)
TACGCT	1.32 fold enrichment (6-mer frequency, TF over GST control)	1.3 fold enrichment (6-mer frequency, TF over GST control)	1.28 fold enrichment (6-mer frequency, TF over GST control)	1.21 fold enrichment (6-mer frequency, TF over GST control)	1.39 fold enrichment (6-mer frequency, TF over GST control)	1.26 fold enrichment (6-mer frequency, TF over GST control)	1.23 fold enrichment (6-mer frequency, TF over GST control)	1.29 fold enrichment (6-mer frequency, TF over GST control)	1.48 fold enrichment (6-mer frequency, TF over GST control)	1.25 fold enrichment (6-mer frequency, TF over GST control)
AATGTC	1.19 fold enrichment (6-mer frequency, TF over GST control)	1.23 fold enrichment (6-mer frequency, TF over GST control)	1.14 fold enrichment (6-mer frequency, TF over GST control)	1.41 fold enrichment (6-mer frequency, TF over GST control)	1.21 fold enrichment (6-mer frequency, TF over GST control)	1.32 fold enrichment (6-mer frequency, TF over GST control)	1.15 fold enrichment (6-mer frequency, TF over GST control)	1.36 fold enrichment (6-mer frequency, TF over GST control)	1.04 fold enrichment (6-mer frequency, TF over GST control)	1.14 fold enrichment (6-mer frequency, TF over GST control)
TTCGTA	1.3 fold enrichment (6-mer frequency, TF over GST control)	1.42 fold enrichment (6-mer frequency, TF over GST control)	1.33 fold enrichment (6-mer frequency, TF over GST control)	1.42 fold enrichment (6-mer frequency, TF over GST control)	1.39 fold enrichment (6-mer frequency, TF over GST control)	1.21 fold enrichment (6-mer frequency, TF over GST control)	1.37 fold enrichment (6-mer frequency, TF over GST control)	1.53 fold enrichment (6-mer frequency, TF over GST control)	1.52 fold enrichment (6-mer frequency, TF over GST control)	1.25 fold enrichment (6-mer frequency, TF over GST control)
TGTTAT	1.34 fold enrichment (6-mer frequency, TF over GST control)	1.34 fold enrichment (6-mer frequency, TF over GST control)	1.31 fold enrichment (6-mer frequency, TF over GST control)	1.45 fold enrichment (6-mer frequency, TF over GST control)	1.39 fold enrichment (6-mer frequency, TF over GST control)	1.35 fold enrichment (6-mer frequency, TF over GST control)	1.3 fold enrichment (6-mer frequency, TF over GST control)	1.35 fold enrichment (6-mer frequency, TF over GST control)	1.4 fold enrichment (6-mer frequency, TF over GST control)	1.42 fold enrichment (6-mer frequency, TF over GST control)
CTAACC	1.16 fold enrichment (6-mer frequency, TF over GST control)	1.19 fold enrichment (6-mer frequency, TF over GST control)	1.05 fold enrichment (6-mer frequency, TF over GST control)	1.08 fold enrichment (6-mer frequency, TF over GST control)	1.2 fold enrichment (6-mer frequency, TF over GST control)	1 fold enrichment (6-mer frequency, TF over GST control)	1.11 fold enrichment (6-mer frequency, TF over GST control)	1.27 fold enrichment (6-mer frequency, TF over GST control)	1.09 fold enrichment (6-mer frequency, TF over GST control)	1.16 fold enrichment (6-mer frequency, TF over GST control)
GCTCAC	1.54 fold enrichment (6-mer frequency, TF over GST control)	1.47 fold enrichment (6-mer frequency, TF over GST control)	1.22 fold enrichment (6-mer frequency, TF over GST control)	1.32 fold enrichment (6-mer frequency, TF over GST control)	1.53 fold enrichment (6-mer frequency, TF over GST control)	1.53 fold enrichment (6-mer frequency, TF over GST control)	1.63 fold enrichment (6-mer frequency, TF over GST control)	1.49 fold enrichment (6-mer frequency, TF over GST control)	1.37 fold enrichment (6-mer frequency, TF over GST control)	1.37 fold enrichment (6-mer frequency, TF over GST control)
TACACT	1.5 fold enrichment (6-mer frequency, TF over GST control)	1.5 fold enrichment (6-mer frequency, TF over GST control)	1.31 fold enrichment (6-mer frequency, TF over GST control)	1.58 fold enrichment (6-mer frequency, TF over GST control)	1.42 fold enrichment (6-mer frequency, TF over GST control)	1.53 fold enrichment (6-mer frequency, TF over GST control)	1.46 fold enrichment (6-mer frequency, TF over GST control)	1.36 fold enrichment (6-mer frequency, TF over GST control)	1.35 fold enrichment (6-mer frequency, TF over GST control)	1.59 fold enrichment (6-mer frequency, TF over GST control)
CTTGGA	1.04 fold enrichment (6-mer frequency, TF over GST control)	1.12 fold enrichment (6-mer frequency, TF over GST control)	1.26 fold enrichment (6-mer frequency, TF over GST control)	1.2 fold enrichment (6-mer frequency, TF over GST control)	1.21 fold enrichment (6-mer frequency, TF over GST control)	1.09 fold enrichment (6-mer frequency, TF over GST control)	1.12 fold enrichment (6-mer frequency, TF over GST control)	1.3 fold enrichment (6-mer frequency, TF over GST control)	1.17 fold enrichment (6-mer frequency, TF over GST control)	1.17 fold enrichment (6-mer frequency, TF over GST control)
